The source of these data is PubChem BioAssay (NCI).

Some test systems named below: DU-145 prostate; K-562 leukemia; MALME-3M melanoma; MDA-MB-231 breast; RXF 393 renal; SF-268 CNS; SF-295 CNS; SF-539 CNS; UACC-257 melanoma; M14 melanoma.
Holding throughout (assay): NCI-60 one-dose screen, 48 h (100 = growth as untreated, 0 = no growth, -100 = all killed)
Common to all, as to settings: 10 µM unless noted

The structures appear in SMILES notation. This is part of a sample that, as a whole, favours compounds with a hit. Of some 83,000 tested, about 20% had one in any assay.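 Cell lines were cultured in 96-well plates, exposed to a single compound concentration, and assessed for percent growth 48 hours later.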 Unmarked numbers belong to inactive results. Activity calls are given as the source filed them. Rule for the calls: active = growth percent below 10; inactive = the rest.

Regarding `O=C1c2ccc3c4ccc5c6c(ccc(c7ccc(c2c37)C(=O)N1CCC[P+](c1ccccc1)(c1ccccc1)c1ccccc1)c64)C(=O)N(CCC[P+](c1ccccc1)(c1ccccc1)c1ccccc1)C5=O`, the growth in the test with DU-145 prostate is 40.8%; in the test with K-562 leukemia it was 16.4%; with MALME-3M melanoma, -27.8% (active); in the test with MDA-MB-231 breast it was 59.6%; with RXF 393 renal it was 95%; in the test with SF-268 CNS, 57.6%. Further, the growth in the test with SF-295 CNS is 42.5%; in the test with SF-539 CNS it was 47.4%; with UACC-257 melanoma, 21.5%; in the test on M14 melanoma it was 18.8%.

With `CN(C)c1ccc(Nc2cc(-c3cccc(OC(F)(F)F)c3)nc3ccc(N4CCCC4)cc23)cc1`, the growth was 50.3% with DU-145 prostate; -20.9% (active) with K-562 leukemia; -90.4% (active) in the test on MALME-3M melanoma; 12.3% in the test on MDA-MB-231 breast; 88.8% in the test with RXF 393 renal; -13.4% (active) with SF-268 CNS. Also, the growth was 108% in the test with SF-295 CNS, 91.6% in the test with SF-539 CNS, 14.1% in the test with UACC-257 melanoma and -76.3% (active) with M14 melanoma.

For the molecule `COc1ccc(C(=O)Nc2ncc(Cc3ccc(F)cc3)s2)cc1`, the growth was 16.2% in the test with DU-145 prostate; 8.46% (active) in the test with K-562 leukemia; 60.2% in the test on MALME-3M melanoma; 29.6% in the test on MDA-MB-231 breast; 7.03% (active) in the test with RXF 393 renal; 50.6% in the test with SF-268 CNS. In addition, the growth in the test on SF-295 CNS is 9.8% (active); in the test with SF-539 CNS, -9.59% (active); with UACC-257 melanoma, 56%; with M14 melanoma, 16.4%.

Turning to `CC(=O)Nc1nc2ccc(NS(=O)(=O)c3cccc4c(N(C)C)cccc34)cc2[nH]1`, the growth is 87.8% in the test with DU-145 prostate; 20.6% with K-562 leukemia; 52.3% with MALME-3M melanoma; 63.5% in the test on MDA-MB-231 breast; 53.8% in the test on RXF 393 renal; 65.6% with SF-268 CNS. The growth in the test with SF-295 CNS was 37.3%; in the test with SF-539 CNS, 57.9%; in the test with UACC-257 melanoma, 61.9%; in the test on M14 melanoma, 35.9%.

Consider `O=C1c2cc(Cl)ccc2S(=O)(=O)c2c(NCCCNCCO)nc3ccccc3c21`, for which the growth in the test on DU-145 prostate is -24.7% (active); with K-562 leukemia, 0.0837% (active); in the test on MALME-3M melanoma, -81.4% (active); in the test on MDA-MB-231 breast, -70.7% (active); with RXF 393 renal, -36.5% (active); in the test on SF-268 CNS, 31.8%. Besides, the growth in the test on SF-295 CNS is 40.6%; in the test with SF-539 CNS, -18% (active); in the test with UACC-257 melanoma, 10.3%; in the test with M14 melanoma it was -37.9% (active).

In the case of `C=CCc1c2c(c(OC)c3ccoc13)C(=O)/C(=C/c1ccccc1OC)O2`, the growth in the test on DU-145 prostate was 35%; in the test with K-562 leukemia, 49.5%; in the test on MALME-3M melanoma it was 88.8%; in the test with MDA-MB-231 breast, 50.9%; in the test on RXF 393 renal it was 24.8%; with SF-268 CNS it was 60.4%. Besides, the growth with SF-295 CNS is 60.1%; with SF-539 CNS, 94.7%; in the test with UACC-257 melanoma, 63.7%; in the test on M14 melanoma, 64.2%.

Turning to `CCOC(=O)c1[nH]c(=O)c2c(C)nc(-c3ccccc3)cc2c1O`, the growth in the test on DU-145 prostate was 112%; in the test with K-562 leukemia, 110%; in the test on MALME-3M melanoma it was 136%; in the test with MDA-MB-231 breast it was 78.8%; in the test on RXF 393 renal it was 112%; with SF-268 CNS, 106%. Moreover, the growth in the test with SF-295 CNS is 110%; in the test with SF-539 CNS it was 106%; with UACC-257 melanoma, 106%; in the test on M14 melanoma it was 104%.

As to `Fc1ccc(Nc2nc3nonc3nc2Nc2ccc(I)cc2)cc1`, the growth in the test with DU-145 prostate was 23%; with K-562 leukemia, 6.8% (active); with MALME-3M melanoma, -25.6% (active); in the test with MDA-MB-231 breast it was -23.5% (active); with RXF 393 renal, -10.2% (active); in the test with SF-268 CNS, 22%. In addition, the growth with SF-295 CNS is -43.6% (active); in the test on SF-539 CNS, 7.05% (active); in the test on UACC-257 melanoma, -24.5% (active); in the test on M14 melanoma it was -3.95% (active).

Consider `CSc1nc2sc3c(c2c(=O)n1-c1ccc([N+](=O)[O-])cc1)CCCCC3`, for which the growth in the test on DU-145 prostate was 99%; with K-562 leukemia, 94.1%; in the test with MALME-3M melanoma it was 91.4%; with MDA-MB-231 breast it was 75.3%; in the test on RXF 393 renal it was 84.1%; with SF-268 CNS it was 98.7%. For the same molecule, the growth with SF-295 CNS is 68.8%; in the test on SF-539 CNS it was 95.3%; in the test with UACC-257 melanoma, 91.2%; in the test on M14 melanoma, 94.9%.

Take `COC(=O)[C@H]1CCCN1C[C@@H](O)CN1C(=O)/C(=C\c2cc(OC)c(OC)c(OC)c2)c2ccccc21`: the growth with DU-145 prostate was 99.6%; in the test with K-562 leukemia, 81.4%; with MALME-3M melanoma it was 100%; in the test with MDA-MB-231 breast, 102%; in the test on RXF 393 renal, 114%; in the test on SF-268 CNS it was 99.8%. For the same molecule, the growth in the test with SF-295 CNS is 105%; with SF-539 CNS it was 111%; in the test on UACC-257 melanoma, 90.6%; in the test on M14 melanoma, 97.3%.

With `CN(C)CCCC1(c2ccc(F)cc2)OCc2cc(-c3cccc4[nH]ccc34)ccc21` (stereo not given), the growth is 18.9% in the test with DU-145 prostate; -4.22% (active) with K-562 leukemia; -91.6% (active) with MALME-3M melanoma; 40.8% in the test with MDA-MB-231 breast; 37.6% with RXF 393 renal; 41% in the test on SF-268 CNS. Further, the growth in the test on SF-295 CNS is 20%; in the test on SF-539 CNS, 14%; in the test on UACC-257 melanoma it was -5.65% (active); in the test with M14 melanoma, -68.4% (active).

`O=C(COc1ccc(-c2nc3ccccc3[nH]2)cc1)N=Nc1c(O)[nH]c2ccc(Cl)cc12`: the growth with DU-145 prostate was 91.9%; in the test with K-562 leukemia, 2.09% (active); in the test with MALME-3M melanoma, 93.3%; in the test on MDA-MB-231 breast it was 84.6%; in the test with RXF 393 renal it was 88.2%; in the test on SF-268 CNS, 99.3%. Moreover, the growth in the test with SF-295 CNS was 91.2%; in the test on SF-539 CNS it was 93.3%; in the test with UACC-257 melanoma, 104%; with M14 melanoma, 87%.

On to `C=C(C)[C@@H]1CC[C@]2(C(=O)O)CC[C@]3(C)[C@H](CC[C@@H]4[C@@]5(C)C[C@@H](Cc6cn(CCO[C@@H]7O[C@H](COC(C)=O)[C@H](OC(C)=O)[C@H](OC(C)=O)[C@H]7OC(C)=O)nn6)[C@H](O)C(C)(C)[C@@H]5CC[C@]43C)[C@@H]12`, for which the growth was 81.8% with DU-145 prostate; 53% in the test on K-562 leukemia; 77.7% with MALME-3M melanoma; 48.1% in the test on MDA-MB-231 breast; 77.5% in the test on RXF 393 renal; 61.2% in the test with SF-268 CNS. Also, the growth in the test with SF-295 CNS was 76.7%; in the test on SF-539 CNS, 79.3%; in the test with UACC-257 melanoma, 61.9%; with M14 melanoma it was 81.2%.
